# Measurements reported in PubChem BioAssay AID1508625 (Wald Lab, School of Medicine, Case Western Reserve …, 2021).
# Assay: small molecules boosting NK-mediated OVCAR3 lysis – imaging, primary NK cells, calcein-AM imaging, primary screen (AID 1508625);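 note: compound given to NK cells 16 h before adding targets at 1.5 to 1 ratio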;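 for z-score: more negative robust z means stronger NK killing of tumor cells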
# Details: OVCAR3 lysis by primary NK cells, at 5 µM; z-score: measured here: robust Z-score, single-point normalisation
Compound,"corrected activity, negative = more killing [%]",z-score
Cc1ccc(OCCNC2CCCC2)c(C)c1,0.166,0.0921
O=C(c1cccc(F)c1)N1CCCN(C(=O)c2cccc(F)c2)CC1,-4.12,-1.69
O=C(c1cc(-c2ccc3c(c2)OCO3)nc2ccccc12)N1CCN(Cc2ccc3c(c2)OCO3)CC1,-3.33,-1.37
